Assay [1] in a line: qHTS assay to test for compound auto fluorescence at 590 nm (red) in HepG2 cells (AID 720674). Put shortly: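 Red autofluorescence (Ex/Em 540/590 nm, Rose Bengal sodium equivalents) was measured in HepG2 cells, 2,000 per well in MEM plus 10% FBS, plated overnight at 37 C. Readings were taken 1 hr after adding 23 nL compound or DMSO, at 37 C and 5% CO2.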
(In general: Quantitative high-throughput screening tests each substance at several concentrations.)

Assay [2] in a line: qHTS assay to test for compound auto fluorescence at 460 nm (blue) in HEK293 cells (AID 720678). Put shortly:
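Blue read-out at excitation 405 nm and emission 460 nm follows overnight compound exposure of HEK293 cells at 37C in 5% CO2. Activity is given as auto fluorescence equivalency to triamterene.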

The nature of assay [3]: qHTS assay to test for compound auto fluorescence at 590 nm (red) in HEK293 cells (AID 720679). In a few lines:
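Red channel, Ex/Em 540/590nm; signal expressed as equivalency to Rose Bengal sodium. HEK293, 2,000 cells/well, 10% dialyzed FBS; 23 nL compound pinned after 4-5 hr attachment; overnight 37C/5% CO2 before reading.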

The nature of assay [4]: qHTS assay to test for compound auto fluorescence at 460 nm (blue) in HepG2 cells (AID 720687). In a few lines: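 Blue-channel autofluorescence (Ex/Em 405/460 nm, triamterene-equivalent) was measured after 1 hr compound exposure at 37 C, 5% CO2. Cells were HepG2, plated overnight at 37 C in MEM plus 10% FBS.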
In assay [5] the target is Glucocorticoid receptor (Homo sapiens) (UniProt P04150). Description: qHTS assay to identify small molecule antagonists of the glucocorticoid receptor (GR) signaling pathway (AID 720692; active = well fitted inhibition curve with a large enough effect in the signal ratio in the repeat runs, not every such curve was filed as active; inconclusive = weak or mixed curves, or effect the other way; inactive = no such curve, though single readings can be large or run the other way; the % refers to the signal ratio; note: potency is the fitted concentration of half-maximal effect). In a few lines: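 HeLa GR-bla cells; cmpd + dex 5 nM final, 18 h 37 C; LiveBLAzer B/G FRET substrate 2 h RT; fluorescence intensity read. Antagonist mode, qHTS.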
Sequence of Glucocorticoid receptor (Homo sapiens) (P04150 whole entry, looked up): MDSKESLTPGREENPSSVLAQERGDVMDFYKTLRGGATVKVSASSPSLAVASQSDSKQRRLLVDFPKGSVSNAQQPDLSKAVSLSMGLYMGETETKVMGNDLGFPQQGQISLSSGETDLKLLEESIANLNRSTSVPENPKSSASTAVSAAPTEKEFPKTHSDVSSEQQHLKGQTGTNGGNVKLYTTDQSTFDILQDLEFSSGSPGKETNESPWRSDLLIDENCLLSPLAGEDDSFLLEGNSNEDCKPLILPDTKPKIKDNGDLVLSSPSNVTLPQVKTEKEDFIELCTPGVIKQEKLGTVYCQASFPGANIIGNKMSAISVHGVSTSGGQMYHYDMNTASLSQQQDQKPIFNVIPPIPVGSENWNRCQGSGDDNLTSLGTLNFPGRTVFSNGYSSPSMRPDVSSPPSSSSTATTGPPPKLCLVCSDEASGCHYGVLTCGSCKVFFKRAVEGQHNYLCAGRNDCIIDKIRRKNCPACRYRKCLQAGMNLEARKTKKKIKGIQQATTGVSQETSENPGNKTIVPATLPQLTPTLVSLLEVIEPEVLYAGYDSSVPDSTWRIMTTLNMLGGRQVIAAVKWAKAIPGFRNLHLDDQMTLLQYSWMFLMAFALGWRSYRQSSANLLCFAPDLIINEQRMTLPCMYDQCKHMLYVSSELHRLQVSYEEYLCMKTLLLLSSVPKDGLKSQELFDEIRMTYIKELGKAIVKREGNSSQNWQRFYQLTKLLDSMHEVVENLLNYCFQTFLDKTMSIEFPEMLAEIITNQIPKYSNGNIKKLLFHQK
Assay [6] can be described thus: qHTS assay for small molecules that induce genotoxicity in human embryonic kidney cells expressing luciferase-tagged ATAD5 (AID 651632). Note: nearly all actives have a fitted effect of over 15% in size. In a few lines: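 ATAD5-luc HEK293T, 2,000 cells/well; cpd or DMSO pin-transferred; 16 hr, 37C/5% CO2; Amplite 30 min RT; luminescence.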
A short description of assay [7]: qHTS assay for small molecule agonists of the p53 signaling pathway - cell viability (AID 651633; calls by dose curve;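 note: p53RE-bla HCT reporter cells with a stable beta-lactamase p53 reporter; series mostly up to about 83 µM; nearly all actives have a fitted effect of over 30% in size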). Put shortly:
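Viability counter-read: CellTiter-Glo luminescence (30 min, room temperature) in the same p53RE-bla plates. These plates had been exposed to compounds for 16 h at 37 C.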

Assay [8] concerns the target Glucocorticoid receptor (Homo sapiens) (UniProt P04150). Kind of assay: qHTS assay to identify small molecule agonists of the glucocorticoid receptor (GR) signaling pathway (AID 720691; active = well fitted activation curve with a large enough effect in the signal ratio in the repeat runs, not every such curve was filed as active; inconclusive = weak or mixed curves, or effect the other way; inactive = no such curve, though single readings can be large or run the other way; the % refers to the signal ratio). In a few lines: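 Fluorescence intensity from LiveBLAzer B/G FRET substrate (2 h, room temperature) reports beta-lactamase expression driven by the glucocorticoid response element in GR-bla HeLa cells after 18 h compound exposure at 37 C.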

Assay [9] is described as follows: qHTS assay for identifying genotoxic compounds that show differential cytotoxicity against isogenic chicken DT40 cell lines with known DNA damage response pathways - wild type cell line (AID 743012). Note: nearly all actives have a fitted effect of over 60% in size. Put shortly: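 Wild type DT40, 300 cells/well, ~0.5 h settle at 37 C/5% CO2; compounds in DMSO added by pintool; 40 h at 37 C/5% CO2; CellTiter-Glo, 30 min RT; luminescence.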

Assay [10] in a line: qHTS assay for identifying genotoxic compounds that show differential cytotoxicity against isogenic chicken DT40 cell lines with known DNA damage response pathways - Rev3 mutant cell line (AID 743014). Note: nearly all actives have a fitted effect of over 55% in size.
The nature of assay [11]: qHTS assay for identifying genotoxic compounds that show differential cytotoxicity against isogenic chicken DT40 cell lines with known DNA damage response pathways - Rad54/Ku70 mutant cell line (AID 743015). Note: nearly all actives have a fitted effect of over 60% in size.
The nature of assay [12]: qHTS assay to identify small molecule antagonists of the androgen receptor (AR) signaling pathway - cell viability counter screen (AID 743033; note: nearly all actives have a fitted effect of over 45% in size).
The nature of assay [13]: qHTS assay to identify small molecule antagonists of the thyroid receptor (TR) signaling pathway - cell viability counter screen (AID 743064). Note: nearly all actives have a fitted effect of over 50% in size. Put shortly: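 In-well cytotoxicity read by CellTiter-Fluor (30 min, 37 C) following 23.5 h exposure of GH3 cells bearing a TRE-luciferase sensor. Compounds were added alongside 1 nM (final) T3 to drive TR transactivation.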
The nature of assay [14]: qHTS assay to identify small molecule antagonists of the thyroid receptor (TR) signaling pathway (AID 743065). Note: series mostly up to about 70 µM; nearly all actives have a fitted effect of over 55% in size. In a few lines:
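Antagonism measured as loss of luciferase signal in GH3 cells stably carrying a TRE-luciferase reporter, co-treated with compound and T3 (1 nM final) for 23.5 h at 37 C. Viability was read in the same well by CellTiter-Fluor.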

Assay [15] in a line: qHTS assay to identify small molecule antagonists of the glucocorticoid receptor (GR) signaling pathway - cell viability counter screen (AID 720693). Note: nearly all actives have a fitted effect of over 55% in size.
For assay [16], the target named is Nuclear receptor subfamily 1 group I member 2 (Homo sapiens) (UniProt O75469). Description: CYP3A4 induction through human pregnane X receptor (PXR) by small molecules, qHTS assay (AID 1346984). Note: nearly all actives have a fitted effect of over 40% in size. Note: potency is the fitted concentration of half-maximal effect. In a few lines:
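Luminescence readout: luciferase signal after One-Glo (30 min, room temperature), following 3 h at 37C with 3uM final Luciferin-IPA P450 substrate. Cells were DPX-2 (HepG2, PXR/CYP3A4-luc co-transfected) dosed for 24 h.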

For assay [17] the target is unchanged. Description: Human pregnane X receptor (PXR) activation by small molecules, qHTS assay (AID 1346985). Note: nearly all actives have a fitted effect of over 40% in size. Put shortly: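 DPX-2 cells (HepG2 co-transfected with a PXR response element and a CYP3A4-promoter luciferase construct) were seeded at 2,000 per well, rested 5 hr at 37C, then exposed to DMSO-dissolved compounds for 24 hr. Activation was read as luciferase luminescence.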

Assay [18] addresses Estrogen receptor (Homo sapiens) (UniProt P03372). Description: qHTS assay to identify small molecule agonists of the estrogen receptor alpha (ER-alpha) signaling pathway (AID 743075; calls by dose curve;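 note: HEK293 GripTite cells with ER-alpha and UAS-driven beta-lactamase reporter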; note: potency is the fitted concentration of half-maximal effect).
Assay [19] shares this target. Description: qHTS assay to identify small molecule agonists of the estrogen receptor alpha (ER-alpha) signaling pathway using the BG1 cell line (AID 743079). Note: nearly all actives have a fitted effect of over 20% in size. Note: potency is the fitted concentration of half-maximal effect.
The target in assay [20] is Peroxisome proliferator-activated receptor gamma (Homo sapiens) (UniProt P37231). Kind of assay: qHTS assay to identify small molecule agonists of the peroxisome proliferator-activated receptor gamma (PPARg) signaling pathway (AID 743094; active = well fitted activation curve with a large enough effect in the signal ratio in the repeat runs, not every such curve was filed as active; inconclusive = weak or mixed curves, or effect the other way; inactive = no such curve, though single readings can be large or run the other way; the % refers to the signal ratio). Put shortly:
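Beta-lactamase FRET fluorescence was the read-out after a 1 h room-temperature substrate step, following 17 h compound treatment at 37C of HEK293H cells expressing a UAS-driven bla reporter responsive to PPARg.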

Active and inactive are the calls of the source. Unless noted, calls come from the whole dose curve; as a rule, active = well fitted curve in the direction sought with a large enough effect in the repeat runs; inconclusive = weak or mixed curves; inactive = no such curve, though single readings can be large; an effect the other way counts as inactive or inconclusive.

Sequence of Estrogen receptor (Homo sapiens) (P03372 whole entry, looked up): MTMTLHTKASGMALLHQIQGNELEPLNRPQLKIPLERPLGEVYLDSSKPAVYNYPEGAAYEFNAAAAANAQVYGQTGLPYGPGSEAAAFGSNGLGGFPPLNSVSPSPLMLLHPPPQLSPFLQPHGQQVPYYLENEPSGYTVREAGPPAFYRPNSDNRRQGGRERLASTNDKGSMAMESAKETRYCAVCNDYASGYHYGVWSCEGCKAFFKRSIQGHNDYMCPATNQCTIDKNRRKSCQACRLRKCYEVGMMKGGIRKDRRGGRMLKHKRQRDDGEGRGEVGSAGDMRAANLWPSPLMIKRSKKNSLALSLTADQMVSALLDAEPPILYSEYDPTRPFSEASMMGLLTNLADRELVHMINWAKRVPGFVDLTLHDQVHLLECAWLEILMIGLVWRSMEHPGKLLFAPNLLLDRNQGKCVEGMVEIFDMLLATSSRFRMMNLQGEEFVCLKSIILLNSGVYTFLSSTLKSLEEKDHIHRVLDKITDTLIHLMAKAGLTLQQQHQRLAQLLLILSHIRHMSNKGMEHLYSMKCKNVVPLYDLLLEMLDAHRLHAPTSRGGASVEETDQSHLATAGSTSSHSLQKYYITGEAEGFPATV
Sequence of Peroxisome proliferator-activated receptor gamma (Homo sapiens) (P37231 whole entry, looked up): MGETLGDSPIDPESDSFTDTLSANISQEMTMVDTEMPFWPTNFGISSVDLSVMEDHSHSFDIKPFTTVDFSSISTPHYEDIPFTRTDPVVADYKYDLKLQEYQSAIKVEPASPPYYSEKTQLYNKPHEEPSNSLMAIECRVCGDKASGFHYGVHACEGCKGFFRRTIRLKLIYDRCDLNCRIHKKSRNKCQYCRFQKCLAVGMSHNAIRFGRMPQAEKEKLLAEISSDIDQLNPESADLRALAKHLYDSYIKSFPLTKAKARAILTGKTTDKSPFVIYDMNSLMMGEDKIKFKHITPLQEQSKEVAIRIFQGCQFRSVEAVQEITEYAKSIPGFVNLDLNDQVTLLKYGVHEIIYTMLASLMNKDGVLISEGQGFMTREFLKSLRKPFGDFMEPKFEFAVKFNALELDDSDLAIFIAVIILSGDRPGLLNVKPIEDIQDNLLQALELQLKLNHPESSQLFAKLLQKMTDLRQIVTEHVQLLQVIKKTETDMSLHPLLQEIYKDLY

Consider `Cc1ccc(O)cc1C`, for which the outcome in assay [1] and in assay [3] was inactive. For the same compound, the Potency result in assay [2] and in assay [4] was “inactive” in each case.

Consider `CNc1ccccc1`, for which the Potency result in assay [5] is “inactive”.

Regarding `Nc1ccc(N)c2ccccc12`, the Potency in assay [5] was 24.5 µM (active).

In the case of `Cc1cccc(C)c1`, in assay [5], the Potency result was “inactive”.

Consider `O=C(O)/C=C\C(=O)O`, for which the Potency entry in [6], in assay [7], in [2], in [4], in assay [8] and in assay [5] was “inactive” each time. Moreover, the Potency entry in assay [9], in assay [10], in [11], in assay [12], in assay [13] and in assay [14] was “inactive” in each case. Besides, the result in assay [1] and in assay [3] was inactive.

As to `O=C(O)/C=C/C(=O)O`, the Potency result in assay [6], in assay [7], in assay [2], in [8], in [5] and in assay [15] was “inactive” throughout. The Potency result in assay [10], in [11], in [12], in [13] and in [14] was “inactive” each time. The call in assay [1] was inactive.

In the case of `O=[N+]([O-])c1ccccc1Cl`, the call in [1] and in assay [3] was inactive. Further, the Potency entry in assay [2], in assay [4] and in assay [14] was “inactive” each time.

Consider `Cc1ccc2ccccc2c1C`, for which the call in assay [1] and in assay [3] was inactive. In addition, the Potency result in [2] and in [4] was “inactive” throughout.

`c1cc2c(c(NC3=NCCN3)c1)CCCC2`: the Potency entry in assay [6], in assay [7], in assay [2], in assay [4], in assay [8] and in assay [5] was “inactive” in each case. Moreover, the Potency entry in assay [15], in [16] and in [17] was “inactive” in each case. In addition, the compound was classed as inactive in assay [1] and in [3].

As to `C[C@]12CC[C@H]3[C@@H](CCC4=C(O)C(=O)CC[C@@H]43)[C@@H]1CC[C@@H]2OC(=O)CCC1CCCC1`, the Potency result in assay [7], in assay [2], in assay [4], in assay [8], in assay [10] and in assay [11] was “inactive” each time. Further, the Potency result in assay [12], in assay [13], in [14], in assay [20], in assay [16] and in assay [17] was “inactive” throughout. The result in assay [1] and in assay [3] was inactive. The Potency is 0.952 µM [inconclusive] (active) in assay [18] and 0.119 µM (active) in assay [19].

On to `CCCC(C)(COC(N)=O)COC(=O)NC1CC1` (stereo not drawn), for which the Potency entry in assay [6], in [7], in assay [2], in [4], in assay [8] and in [5] was “inactive” in each case. Also, the Potency result in assay [15], in assay [10], in [11], in [12], in assay [13] and in assay [14] was “inactive” each time. Besides, the Potency entry in [18], in assay [19], in assay [20], in [16] and in assay [17] was “inactive” in each case. For the same compound, the call in assay [1] and in assay [3] was inactive.

Take `CCOc1ccc2c3c1O[C@H]1[C@@H](O)C=C[C@H]4[C@@H](C2)N(C)CC[C@@]341`: the Potency result in [7], in [2], in assay [4], in assay [8], in assay [5] and in assay [15] was “inactive” in each case. For the same compound, the Potency entry in assay [11], in [18], in assay [19], in [20] and in [17] was “inactive” in each case. For the same compound, the outcome in [1] and in assay [3] was inactive. In addition, in assay [16], the Potency was 7.94 µM (active).

On to `C[C@@H](CO)NC(=O)[C@@H]1C=C2c3cccc4[nH]cc(c34)C[C@H]2N(C)C1`, for which the Potency entry in [7], in assay [2], in [4], in assay [8], in [5] and in [15] was “inactive” throughout. The Potency entry in [9], in assay [10], in assay [11], in assay [12], in [14] and in assay [20] was “inactive” throughout. For the same compound, the Potency result in assay [16] and in [17] was “inactive” in each case. The outcome in assay [1] and in assay [3] was inactive.
